This is part of a sample that, as a whole, favours compounds with a hit. Of some 83,000 tested, about 20% had one in any assay.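 Growth was measured after 48 h exposure to one concentration of compound in 96-well plates. Values under 10 count as active.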 Unmarked numbers belong to inactive results. Active and inactive are the calls of the source.
Legend:
Assay in all cases: NCI-60 one-dose screen, 48 h (100 = growth as untreated, 0 = no growth, -100 = all killed)
NCI-H23 lung = details: 10 µM unless noted
NCI-H226 lung = details: 10 µM unless noted
NCI-H322M lung = details: 10 µM unless noted
HOP-62 NSCLC = details: 10 µM unless noted
NCI-H460 lung = details: 10 µM unless noted
HOP-92 NSCLC = details: 10 µM
NCI-H522 lung = details: 10 µM unless noted
A549/ATCC NSCLC = details: 10 µM unless noted
786-0 renal = details: 10 µM unless noted
COLO 205 colon = details: 10 µM unless noted
DU-145 prostate = details: 10 µM unless noted
K-562 leukemia = details: 10 µM unless noted
MALME-3M melanoma = details: 10 µM unless noted
MDA-MB-231 breast = details: 10 µM unless noted
RXF 393 renal = details: 10 µM unless noted
SF-268 CNS = details: 10 µM unless noted
SF-295 CNS = details: 10 µM unless noted
SF-539 CNS = details: 10 µM unless noted
UACC-257 melanoma = details: 10 µM unless noted

Work on `Cc1ccc(-n2cc(/C=N/NC(=O)c3ccncc3)c(-c3ccc(S(C)(=O)=O)cc3)n2)cc1` yielded a growth (NCI-H23 lung) of 83%, a growth (NCI-H226 lung) of 101% and a growth (NCI-H322M lung) of 93.5%. It also gave a growth (HOP-62 NSCLC) of 88.7%, a growth (NCI-H460 lung) of 101% and a growth (HOP-92 NSCLC) of 97.5%. For the same compound, the growth (NCI-H522 lung) was 68.8%, the growth (A549/ATCC NSCLC) was 103% and the growth (786-0 renal) was 90%. It also gave a growth (COLO 205 colon) of 104%, a growth (DU-145 prostate) of 97.3% and a growth (K-562 leukemia) of 32.3%. It also gave a growth (MALME-3M melanoma) of 68.7%, a growth (MDA-MB-231 breast) of 79.5% and a growth (RXF 393 renal) of 103%. It also gave a growth (SF-268 CNS) of 100%, a growth (SF-295 CNS) of 102% and a growth (SF-539 CNS) of 91.8%. It also gave a growth (UACC-257 melanoma) of 96.5%.

Work on `CCN1CCN(Cc2ccc(C(=O)Nc3ccc(C)c(Oc4ccc(-c5[nH]nc6ncnc(N)c56)cc4)c3)cc2C(F)(F)F)CC1` yielded a growth (NCI-H23 lung) of 93.2%, a growth (NCI-H226 lung) of 85.8% and a growth (NCI-H322M lung) of 99%. For the same compound, the growth (HOP-62 NSCLC) was 103%, the growth (NCI-H460 lung) was 106% and the growth (HOP-92 NSCLC) was 70.3%. It also gave a growth (NCI-H522 lung) of 101%, a growth (A549/ATCC NSCLC) of 96.6% and a growth (786-0 renal) of 69.4%. The growth (COLO 205 colon) was 56.7%, the growth (DU-145 prostate) was 98.6% and the growth (K-562 leukemia) was 3.44% (active). It also gave a growth (MALME-3M melanoma) of 22.8%, a growth (MDA-MB-231 breast) of 82.7% and a growth (RXF 393 renal) of 44.3%. The growth (SF-268 CNS) was 90.5%, the growth (SF-295 CNS) was 78.8% and the growth (SF-539 CNS) was 55.6%. For the same compound, the growth (UACC-257 melanoma) was 71.9%.

`COc1cc(-c2nc(-c3ccccc3)[nH]c2-c2ccnc(NCCCNS(=O)(=O)c3cccc(F)c3)n2)ccc1Cl` gave a growth (NCI-H23 lung) of 53.4%, a growth (NCI-H226 lung) of 42.1% and a growth (NCI-H322M lung) of 87.1%. For the same compound, the growth (HOP-62 NSCLC) was 54%, the growth (NCI-H460 lung) was 28.7% and the growth (HOP-92 NSCLC) was 65.1%. For the same compound, the growth (NCI-H522 lung) was 32.6%, the growth (A549/ATCC NSCLC) was 38% and the growth (786-0 renal) was 54.9%. The growth (COLO 205 colon) was 9.39% (active), the growth (DU-145 prostate) was 54.3% and the growth (K-562 leukemia) was 23.4%. The growth (MALME-3M melanoma) was 64.3%, the growth (MDA-MB-231 breast) was 64.8% and the growth (RXF 393 renal) was 36.1%. It also gave a growth (SF-268 CNS) of 59.4%, a growth (SF-295 CNS) of 25% and a growth (SF-539 CNS) of 69.5%. It also gave a growth (UACC-257 melanoma) of 58.7%.

Work on `Brc1ccccc1/C=N/Nc1nc(N/N=C/c2ccccc2Br)nc(N2CCOCC2)n1` yielded a growth (NCI-H23 lung) of 105%, a growth (NCI-H226 lung) of 95.1% and a growth (NCI-H322M lung) of 96.8%. The growth (HOP-62 NSCLC) was 108%, the growth (NCI-H460 lung) was 103% and the growth (HOP-92 NSCLC) was 112%. The growth (NCI-H522 lung) was 86.6%, the growth (A549/ATCC NSCLC) was 97.1% and the growth (786-0 renal) was 61.3%. The growth (COLO 205 colon) was 86.1%, the growth (DU-145 prostate) was 98.3% and the growth (K-562 leukemia) was 94.1%. For the same compound, the growth (MALME-3M melanoma) was 143%, the growth (MDA-MB-231 breast) was 103% and the growth (RXF 393 renal) was 69.6%. It also gave a growth (SF-268 CNS) of 102%, a growth (SF-295 CNS) of 85.5% and a growth (SF-539 CNS) of 105%. It also gave a growth (UACC-257 melanoma) of 104%.
